# DT40 TDP1 no CPT = qHTS for Inhibitors of human tyrosyl-DNA phosphodiesterase 1 (TDP1): qHTS in cells in absence of CPT; AID 686978, 2013; DT40 Tdp1-/- hTDP1 cells, no CPT, ATP luminescence, 48 h; 15% of 420,000 active; Potency, µM (doses to about 46.2 µM), inactives show top-dose activity change, negative = growth inhibition, actives largely listed as inhibitors; also: potency is read from the fitted curve at half-maximal effect; nearly all actives have a fitted effect of over 55% in size
#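 Camptothecin absent (DMSO only). Human TDP1-complemented DT40 knockout cells, 400 cells/well, 37 °C for minimum 48 hr; ATP measured via CellTiter-Glo, 30 min dark incubation, luminescence.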
# RORgamma inh = blocks mouse ROR gamma transcriptional activity; P51450; Drosophila S2 Gal4-RORgamma UAS-luciferase reporter, 20 h; Potency, µM (titrated, usually from 53.6 µM), inactives show top-dose activity change, negative = inhibition, actives largely listed as inhibitors; 5.4% of 310,000 active; also: potency is read from the fitted curve at half-maximal effect; nearly all actives have a fitted effect of over 60% in size
# Target sequence (P51450 whole entry, looked up, the tested form may be a part): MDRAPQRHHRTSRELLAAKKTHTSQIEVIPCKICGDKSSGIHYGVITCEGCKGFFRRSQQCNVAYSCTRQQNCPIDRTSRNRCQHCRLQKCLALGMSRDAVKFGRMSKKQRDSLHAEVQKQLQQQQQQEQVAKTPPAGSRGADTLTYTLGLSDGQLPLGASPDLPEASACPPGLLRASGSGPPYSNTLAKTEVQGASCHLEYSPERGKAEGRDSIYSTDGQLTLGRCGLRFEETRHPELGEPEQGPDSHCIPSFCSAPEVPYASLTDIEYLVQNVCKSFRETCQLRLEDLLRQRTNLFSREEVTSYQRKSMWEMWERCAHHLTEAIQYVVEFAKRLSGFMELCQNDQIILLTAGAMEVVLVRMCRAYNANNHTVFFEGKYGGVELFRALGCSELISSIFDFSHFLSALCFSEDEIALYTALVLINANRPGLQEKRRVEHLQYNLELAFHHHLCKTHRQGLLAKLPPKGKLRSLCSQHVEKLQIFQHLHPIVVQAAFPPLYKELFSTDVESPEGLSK
#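 Drosophila Schneider cells stably carrying a metallothionein-driven Gal4 DBD–ROR gamma fusion and a UAS-Photinus luciferase reporter were exposed to compound for 1 hr, then induced with copper sulfate (700 uM final) for 20 hr at ambient temperature before luminescence reading.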
# TDP1 cell CPT = growth inhibition of DT40 Tdp1-/-;hTDP1 cells with camptothecin (screen for TDP1 inhibitors); chicken DT40 Tdp1-/-;hTDP1 cells + 20 nM CPT, ATP luminescence, 48 h; Potency, µM (titrated, usually from 46.2 µM), inactives show at the top dose activity change, negative = growth inhibition, actives largely listed as inhibitors; 12% of 420,000 active; also: potency is read from the fitted curve at half-maximal effect; nearly all actives have a fitted effect of over 55% in size
#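 Chicken DT40 Tdp1-/- cells complemented with human TDP1, 400 cells/well, exposed to compounds plus 20 nM camptothecin for at least 48 h at 37 C; viability read as ATP content by CellTiter-Glo luminescence.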
# IL1B secr inh = inhibitors of inflammasome signaling (IL-1 beta secretion); THP-1 LPS/ATP IL-1B secretion, AlphaLISA, 16 h; hits give low values; activity change, % at 57.5 µM; 4.7% of 360,000 active; in the data active = activity change below about -50%; inconclusive = mostly about -30% to -49%
#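 THP-1 cells pretreated 1 hr with compounds (up to 57.5 uM final), then stimulated with LPS (250 ng/mL final) plus ATP (1.25 mM final); secreted IL-1B measured by AlphaLISA after 16 hr, decreased signal indicating inhibition.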
# Gal4-VP16 FLuc = counter-screen for ROR gamma inhibitors: Gal4-VP16 reporter | Drosophila S2 Gal4-VP16 UAS-luciferase, luminescence, 20 h | Potency, µM (doses to about 53.6 µM), inactives show top-dose activity, negative = inhibition, most hits filed as inhibitors | 3.5% of 310,000 active;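 also: Gal4-VP16 expression switched on by copper sulfate through the metallothionein promoter; potency is read from the fitted curve at half-maximal effect; nearly all actives have a fitted effect of over 50% in size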
# ELG1 repair inh = inhibitors of ELG1-dependent DNA repair in HEK293T cells; HEK293T ELG1-luciferase reporter, luminescence, 16 h; DNA damage induced by 5-fluorouridine; 2.3% of 330,000 active; Potency, µM (highest dose often 46.1 µM), without a hit: at the highest dose activity change, negative = inhibition, most hits filed as inhibitors; also: potency is read from the fitted curve at half-maximal effect; nearly all actives have a fitted effect of over 55% in size
#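 Reporter activity after DNA damage by 5-fluorouridine is monitored. Compound-treated cells incubate 16 hr at 37 °C, then ONE-Glo is added for 30 min before luminescence reading.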
# * marks the source's active call; other numbers are inactive results; ? = inconclusive; . = no result shown; ! = not confirmed by another sample; [ ] = another dose, or the depositor's remark. Hits are enriched below; roughly 21% of the tested compounds scored in any of these assays. Unless noted, calls follow the shape of the dose curve; as a rule, active = well fitted curve in the direction sought with a large enough effect; inconclusive = small, poorly fitted or top-dose-only effect, or another doubt; inactive = no such curve, though single readings can be large; an effect the other way counts as inactive or inconclusive. % is scaled to controls: 0 for no effect and ±100 for the full control effect.
SMILES,DT40 TDP1 no CPT,RORgamma inh,TDP1 cell CPT,IL1B secr inh,Gal4-VP16 FLuc,ELG1 repair inh
O=S(=O)(NCCc1csc2nc(-c3ccc(F)cc3)nn12)c1ccc(Oc2ccccc2)cc1,21µM*,.,15µM*,.,.,.
CCC(CC)c1nnc(NC(=O)c2ccc(S(=O)(=O)N3CCc4ccccc4C3)cc2)s1,-18%,0%,-8%,-2,-2%,0%
Cc1nnsc1-c1onc(C)c1C(=O)O/N=C/c1ccc(Cl)cc1,2%,-2%,?,0,3%,12%
O=C(CN1CCN(Cc2ccc(F)cc2)CC1)NCc1ccccc1,?,-9%,19%,13,-2%,-11%
CC1(C)CC(=O)CC(C2(O)C(=O)N(Cc3ccccc3)c3ccccc32)O1 (stereo not given),1.8µM*,-13%,2.6µM*,21,-7%,3%
CCN1C(=O)[C@H]2[C@H]3CN=C(SCc4ccc(OC)cc4)N3[C@@](CC)(C(=O)OC)[C@H]2C1=O,-1%,.,9%,12,.,12%
O=C(Nc1nc(-c2ccccc2)cs1)c1ccc2c(c1)S(=O)(=O)c1ccccc1C2=O,?,3%[10 µM],?,5,-18%,?
CCC(C)(CCNC(=O)Cc1ccccc1)c1ccccc1OC (stereo not given),?,19%,23µM*,?,-7%,?
Cc1ccc(NC(=O)c2ncn(CCCN[C@H](C)c3cccc4ccccc34)n2)cc1C,15µM*,.,16µM*,-4,.,.
NC(=O)CC(NC(=O)c1cccc(Br)c1)c1ccc(N2CCN(c3ccc(F)cc3)CC2)c([N+](=O)[O-])c1 (stereo not given),13µM*,?,23µM*,-1,?,-2%
COc1cccc(-c2ccc3ncnc(N4CCN(C)CC4)c3c2)c1,23µM*,0%,13µM*,.,-2%,.
CN1CCN(c2ncnc3ccc(-c4cccc(C#N)c4)cc23)CC1,?,?,?,.,1%,.
Cc1nn(-c2cccc(Cl)c2)nc1C(=O)Nc1cccc(C(=O)NC2CC2)c1,10µM*,.,?,0,.,?
CCOC(=O)Cn1c(CN2CCN(c3ccc(OC)cc3)CC2)nc2c1c(=O)[nH]c(=O)n2C,-20%,.,-2%,.,.,.
COc1ccccc1CN(C)C(=O)c1cccc(S(=O)(=O)N2CCCC2)c1,-10%,.,?,11,.,3%
COc1ccc(CC(=O)NCc2ccc3c(c2)cc(C)n3C)cc1,8%,3%,-1%,-3,-1%,3%
CC(C)CC1C(=O)N(Cc2cn(CC3CCCCC3)nn2)CCS(=O)(=O)N1Cc1ccc(-c2ccncc2)cc1 (stereo not given),15µM*,.,?,-16,.,.
Nc1ccc2oc(=O)ccc2c1I,.,7%,.,.,-9%,.
CN(C)S(=O)(=O)c1ccc(C(=O)Nc2nc(-c3cccs3)cs2)cc1,?,3%,21µM*,-3,-19%,12µM*
CCCCNC(=S)NC(=O)c1ccccc1Br,-22%,7.9µM*,-18%,17,11µM*,?
CCCN1CNc2c(c(=O)[nH]c(=S)n2CCC(C)C)C1,?,.,-22%,.,.,.
Cc1cccc(CCN2C(N(C)C)=NC[C@@H]2Cc2ccccc2)c1,?,.,?,-59*,.,?
Cc1ccc(S(=O)(=O)N2C[C@H]3C(=O)C[C@@H](c4ccccc4)N(S(=O)(=O)c4cccc(C)c4)[C@H]3C[C@H]2c2ccccc2)cc1,?,.,-23%,-7,.,.
N#Cc1ccccc1S(=O)(=O)N1CCN(C(=O)[C@H](Cc2ccccc2)NC(=O)c2ccco2)CC1,?,.,-19%,8,.,-3%
Cc1cccc(N2CCn3c2nc2c3c(=O)n(CCCc3ccccc3)c(=O)n2C)c1,?,.,-26%,.,.,.
SMILES,DT40 TDP1 no CPT,RORgamma inh,TDP1 cell CPT,IL1B secr inh,Gal4-VP16 FLuc,ELG1 repair inh
OCCn1cnc2c(SCc3ccccc3)ncnc21,0%,.,3%,-18,.,.
CCN(CC)C(=O)CSc1nc2cc(S(=O)(=O)N3CCOCC3)ccc2n1CC,-15%,2%,1%,0,-2%,5%
O=C(CC[C@H]1O[C@@H](n2ccc(=O)[nH]c2=O)[C@H](O)[C@@H]1O)N[C@H](Cc1ccccc1)C(=O)NCc1ccc2c(c1)OCO2,8%,.,-7%,3,.,.
O=C(COc1ccccc1C(=O)Nc1cccc([N+](=O)[O-])c1)Nc1ccc(Br)cc1,16µM*,.,7.9µM*,.,.,.
CCn1nc(C)c(Br)c1C(=O)Sc1ccccc1Cl,4.6µM*,?,3.7µM*,-28,-20%,15%
CC1(C)CC(=O)C(C2(O)C(=O)Nc3ccccc32)CO1 (stereo not given),-11%,-3%,19%,6,-7%,-2%
COc1ccc(C(CC(=O)Nc2cc(OC)c(OC)c(OC)c2)N2Cc3ccccc3C2=O)cc1 (stereo not given),23µM*,.,23µM*,.,.,.
CCSc1nnc2ccc(-c3ccc(OC)c(OC)c3)nn12,23µM*,-14%,?,-68*,-11%,?
COc1ccc(NC(=O)/C(C#N)=C\c2ccc(N3CCOCC3)o2)cc1,21µM*,-39%,?,-20,?,?
Fc1ccc(-c2csc(NC3=NCCC3)n2)cc1,?,9%,?,?,-17%,?
Cc1ccc(C(C(=O)NCC2CCCO2)N(Cc2ccccc2)C(=O)c2ccc(-c3ccccc3)[nH]2)o1 (stereo not given),?,?,?,-79*,?,16µM*
C#CCNC(=O)c1cc2c(Br)ccc(Br)c2nc1N,-19%,.,-2%,0,.,.
CCOC(=O)c1ccccc1NC(=O)Cn1c(=O)n(Cc2ccc(C(=O)NCc3ccc4c(c3)OCO4)cc2)c(=O)c2ccccc21,-6%,.,-12%,.,.,.
CCOC(=O)c1cnc(=O)[nH]c1C,-4%,-28%,-7%,17,-5%,1%
Clc1ccc(Cl)c2sc(N3CCCC3)nc12,-2%,-3%,-15%,31,5%,?
O=C(CC1C(=O)NCCN1Cc1ccc(-c2ccccc2)cc1)NC1CCC1 (stereo not given),15µM*,2%,-28%,-21,6%,-5%
COc1ccc(OC)c(/C=C2\SC(N3CCCC(C)C3)=NC2=O)c1 (stereo not given),21µM*,15%,16µM*,-59*,8%,?
O=[N+]([O-])c1ccc(C[n+]2cc(-c3ccc(Cl)c(Cl)c3)n3c2CCCCC3)cc1,5.8µM*,0.25µM*,?,-25,-15%,0%

# Screens from PubChem.
